Screens: PubChem BioAssay, National Center for Advancing Translational Sciences (NCATS)
Shown are actives, neighbours in structure and some others; about 5.7% of the full set was active somewhere.
VP16 counter – counter-screen for ROR gamma inhibitors: Gal4-VP16 reporter; actives 3.5% (n = 310,000); Drosophila S2 Gal4-VP16 UAS-luciferase, luminescence, 20 h; Potency, µM (highest dose often 53.6 µM), usual class: inhibitors;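 further: Gal4-VP16 expression switched on by copper sulfate through the metallothionein promoter; nearly all actives have a fitted effect of over 50% in size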
B2AR arrestin – beta2AR (human) beta-arrestin recruitment activity. beta-arrestin recruitment to beta2AR, cell-based reporter. Potency, µM (top dose mostly 46.1 µM), most hits filed as activators. actives 0.02% (n = 330,000). P07550; further: nearly all actives have a fitted effect of over 65% in size
RORgamma inh – inhibitors of mouse ROR gamma transcriptional activity; Drosophila S2 Gal4-RORgamma UAS-luciferase reporter, 20 h; Potency, µM (highest dose often 53.6 µM), most hits filed as inhibitors; actives 5.4% (n = 310,000); AID 2551; further: nearly all actives have a fitted effect of over 60% in size
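Schneider cells (Drosophila), stable Gal4 DBD–ROR gamma + UAS-luc; 1 hr cmpd preincubation; Cu2+ induction 700 uM final; 20 hr ambient; luminescence.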
NPSR antagonist – antagonists of human neuropeptide S receptor cAMP signaling. CHO-NPSR cells, cAMP TR-FRET, antagonist mode. Potency, µM (doses to about 38.3 µM), hits mostly inhibitors. Q6W5P4. actives 1% (n = 220,000). AID 1461; further: nearly all actives have a fitted effect of over 50% in size
Target sequence (Q6W5P4 whole entry, looked up): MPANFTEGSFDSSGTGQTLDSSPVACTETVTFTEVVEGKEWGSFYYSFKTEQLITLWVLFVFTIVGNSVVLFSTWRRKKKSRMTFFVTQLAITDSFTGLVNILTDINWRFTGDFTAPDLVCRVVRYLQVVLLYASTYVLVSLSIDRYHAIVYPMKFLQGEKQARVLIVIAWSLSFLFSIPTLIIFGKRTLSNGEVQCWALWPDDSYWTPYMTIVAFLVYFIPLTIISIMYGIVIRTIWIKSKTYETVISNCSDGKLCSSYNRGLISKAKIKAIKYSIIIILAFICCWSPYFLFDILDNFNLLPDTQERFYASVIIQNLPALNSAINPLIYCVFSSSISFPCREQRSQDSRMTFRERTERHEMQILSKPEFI
Large screens that a line does not name were inactive. The call rests on the fitted dose curve; in most records, active means well fitted curve in the direction sought with a large enough effect; inconclusive means small, poorly fitted or top-dose-only effect, or another doubt; inactive means no such curve, though single readings can be large; an effect the other way counts as inactive or inconclusive.

CC(c1nnc(SCC(=O)Nc2cccnc2Cl)n1Cc1ccccc1)N(C)C (stereo not drawn)	none
C[C@@H](NC(=O)c1[nH]cnc1C(=O)Nc1ccccc1)c1ccccc1	none (no result: VP16 counter, RORgamma inh, NPSR antagonist)
O=C(NC(=S)NCCC1=CCCCC1)c1cncc(Br)c1	VP16 counter 8.9µM, RORgamma inh 4.5µM
Cc1nn(-c2ccccc2)c(C)c1/C=N/Nc1nc2ccccc2[nH]1	NPSR antagonist inconclusive
O=C(CSc1nnc(NC(=O)c2c(F)cccc2F)s1)NC1CCCCC1	none (no result: NPSR antagonist)
O=S(=O)(Nc1cccc2cccnc12)c1ccccc1	VP16 counter 3.5µM, RORgamma inh 2µM (no result: NPSR antagonist)
CN(C)c1ncc2nc(-c3ccc(Cl)cc3)c(=O)n(C)c2n1	none (no result: B2AR arrestin, NPSR antagonist)
CCc1nnc(NC(=O)CN2CCN(c3nc(-c4ccccc4)cs3)CC2)s1	VP16 counter inconclusive, RORgamma inh 11µM
O=c1cc(CSc2nc(NCc3ccccc3)c3ccccc3n2)nc2ccc(Cl)cn12	RORgamma inh 4.47µM
COc1ccc(NC(=O)c2cccs2)cc1	none
O=c1c2[nH]c3ccccc3c2ncn1C1CCCCC1	none
COc1ccc(NC(=O)N2CC3(CCN(C(=O)c4ccc(OC)cc4)CC3)C2)cc1	none (no result: B2AR arrestin, NPSR antagonist)
O=C(CCC(=O)OCC(=O)c1ccc(-c2ccccc2)cc1)Nc1cccc2cccnc12	VP16 counter 4µM, RORgamma inh 1.6µM
Cc1csc(NC(=O)/C=C/c2ccc(C)o2)n1	RORgamma inh 4.5µM
CCCCCCOc1ccc(C(=N)N(CCCC)CCCC)c2ccccc12	VP16 counter 22µM, RORgamma inh inconclusive (no result: B2AR arrestin, NPSR antagonist)
COC(=O)C1=NN(C(=O)c2cccc(Br)c2)C(O)(c2ccc(Cl)cc2)C1 (stereo not drawn)	none
NNc1nc(-c2ccccc2)cc(-c2ccc(Br)cc2)n1	VP16 counter inconclusive, RORgamma inh 17.8µM (no result: NPSR antagonist)
CCn1c(SCC(=O)N/N=C/c2c[nH]c3ccccc23)nnc1-c1ccc(C(C)(C)C)cc1	none
CC(C)S(=O)(=O)N1CCCC(C(=O)c2cccc(Cl)c2)C1 (stereo not drawn)	none
CC(NC(=O)CSc1nnc(-c2cccc(S(=O)(=O)N3CCCCC3)c2)o1)C12CC3CC(CC(C3)C1)C2 (stereo not drawn)	NPSR antagonist 10µM
COc1ccc(CCNC(=S)Nc2ccccc2)cc1	VP16 counter 7.1µM, RORgamma inh 2µM
COc1ccccc1NC(=S)N(Cc1ccc(C)cc1)Cc1ccccn1	none
Cc1ccc(-c2nn(-c3ccccc3)cc2CC(=S)N2CCOCC2)cc1	VP16 counter inconclusive, RORgamma inh 17.8µM (no result: NPSR antagonist)
CCOC(=O)c1c(C)[nH]c(N=Nc2ccccc2C)c1C	VP16 counter inconclusive, RORgamma inh 4µM, NPSR antagonist inconclusive
Cc1cc(C)cc(-n2c(C)cc(C(=S)N3CCOCC3)c2C)c1	VP16 counter 15.8µM, RORgamma inh 3.16µM
O=[N+]([O-])c1ccc(S(=O)(=O)c2ccccc2)nc1	VP16 counter 3.5µM, RORgamma inh inconclusive (no result: NPSR antagonist)
CCOc1cccc(-c2c(C(=O)N/N=C/c3ccc(C)o3)nnn2-c2nonc2N)c1	VP16 counter inconclusive, RORgamma inh 10µM (no result: NPSR antagonist)
O=c1cnc2cnc(Oc3ccccc3)nc2n1CCc1ccccc1	none (no result: B2AR arrestin, NPSR antagonist)
COc1ccc(CCNC(=S)NC(=O)c2cc(OC)c(OC)c(OC)c2)cc1OC	none
CCc1ccc(NC(=S)N(CCN2CCOCC2)Cc2ccccc2F)cc1	VP16 counter inconclusive, RORgamma inh 14µM
COC(=O)c1ccc(NC(=O)c2cc(-c3ccncc3)nc3ccccc23)cc1	none (no result: VP16 counter, RORgamma inh, NPSR antagonist)
CC[C@@]1(c2ccccc2)C(=O)N(C(=O)OC)N1C(=O)OC	VP16 counter inconclusive (no result: NPSR antagonist)
CCn1cc(-c2cc(C(=O)O)c3ccccc3n2)cn1	VP16 counter inconclusive, RORgamma inh 5.6µM
O=c1cc(-c2ccc(O)cc2)oc2cc(OC3OC(CO)C(O)C(O)C3O)c(C3OC(CO)C(O)C(O)C3O)c(O)c12 (stereo not drawn)	none (no result: B2AR arrestin, NPSR antagonist)
